Only some compounds are listed: those with a hit (about 2.9% of all), similar ones and a draw of the others.
Mtb FBA inh = inhibitors of M. tuberculosis fructose-bisphosphate aldolase. P9WQA3. purified M. tuberculosis FBA, fluorescence read-out. inhibition, % at 1 µM. actives 2.3% (n = 360,000). AID 588726; in the data active = inhibition above about 27%;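 note: 0% = vehicle and 100% = reference inhibitor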
Target sequence (P9WQA3 whole entry, looked up): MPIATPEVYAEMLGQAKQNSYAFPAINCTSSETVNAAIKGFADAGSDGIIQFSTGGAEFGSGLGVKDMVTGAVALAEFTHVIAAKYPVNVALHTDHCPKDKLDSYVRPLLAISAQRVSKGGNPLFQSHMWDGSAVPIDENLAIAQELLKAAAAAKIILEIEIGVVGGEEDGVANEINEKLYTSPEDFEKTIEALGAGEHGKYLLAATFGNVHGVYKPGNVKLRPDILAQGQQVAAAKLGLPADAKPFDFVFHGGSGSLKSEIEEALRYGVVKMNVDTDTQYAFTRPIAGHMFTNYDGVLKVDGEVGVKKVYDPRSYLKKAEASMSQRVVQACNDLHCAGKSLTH
BioA inh = BioA (M. tuberculosis) enzyme inhibition. AID 602481. purified M. tuberculosis BioA enzyme, plate reader. inhibition, % at 9.99 µM. actives 0.096% (n = 360,000); in the data active = inhibition above about 40%
FadD28 FP inh = blocks FadD28 binding to the bisubstrate probe | fluorescence polarization | inhibition, % at 12.5 µM | actives 0.22% (n = 360,000) | AID 588549; in the data active = inhibition above about 8.5%, passing the limit was not always enough
GDH-TPI inh = GDH-TPI coupled enzyme inhibition counter-screen | GDH-TPI coupled enzyme counterscreen, NADH absorbance | inhibition, % at 4.8 µM | actives 1.2% (n = 360,000); in the data active = inhibition above about 30%;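 note: 0% = DMSO wells and 100% = wells lacking the enzyme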
Mtb hypoxia inh = inhibitors of hypoxia-regulated fluorescent reporter in Mycobacterium tuberculosis; AID 1159583; fluorescence inhibition, % (concentration not given with the values); M. tuberculosis hypoxia-regulated fluorescent reporter, fluorescence; actives 0.1% (n = 300,000); in the data active = fluorescence inhibition mostly above about 23%, no sharp cut-off; inactive = mostly below about 17%
* marks the source's active call; other numbers are inactive results; . = no result given; + = active, no number.

SMILES	Mtb FBA inh	BioA inh	FadD28 FP inh	GDH-TPI inh	Mtb hypoxia inh
COc1cccc(-c2nn(C)c3sc(C(=O)NCc4ccc(C)cc4)cc23)c1	18	.	-12	5	4
CCN(C(=O)COC(=O)c1ccccc1NCCO)C1CCS(=O)(=O)C1 (stereo not given)	129*	.	-3	3	9
COC(=O)Nc1nnc(-c2ccccc2Cl)s1	48*	-2	-4	2	.
O=C(Nc1ccc(C(=O)O)cc1)/C(=C\c1ccc2c(c1)OCO2)NC(=O)c1ccccc1	4	0	0	36*	3
O=c1[nH]c(/C=C\c2cccc(O)c2)nc(O)c1[N+](=O)[O-]	-7	0	-6	35*	0
COc1ccc(C(=O)c2ccc(N(C)C)cc2)c(OC)c1	0	0	-1	31*	2
COc1ccc(-c2oc3cccnc3c2C#CC2(O)CCCCC2)cc1	+	-2	-9	34*	.
CC(C)C(=O)Nc1ccc(C(=O)NNC(=S)NC(=O)c2ccccc2[N+](=O)[O-])cc1	0	1	-1	9	6
COc1cc(/C=N/NC(=O)c2ccc(O)cc2)ccc1OCC(=O)N1CC(C)OC(C)C1 (stereo not given)	-4	-1	-4	52*	.
Cc1cc(=O)oc2cc(OC(C)C(=O)NCC3CCC(C(=O)O)CC3)ccc12 (stereo not given)	28*	-2	-2	18	.
Cc1ccc2nc3nc(NCC4CCCO4)c(C(=O)NC4CCCC4)cc3c(=O)n2c1 (stereo not given)	151*	-3	0	5	0
Cc1c(OCC(=O)NC(Cc2ccc(Cl)cc2)C(=O)O)ccc2c(-c3ccccc3)cc(=O)oc12 (stereo not given)	4	1	-3	18	.
C[C@H]1CN([C@@H](C)CO)C(=O)c2cc(C3=CCCCC3)cnc2O[C@@H]1CN(C)C(=O)NC1CCCC1	.	-3	.	.	.
C[C@@H]1CN([C@H](C)CO)C(=O)Cc2cc(NC(=O)Nc3cccc4ccccc34)ccc2O[C@@H]1CN(C)S(=O)(=O)c1ccccc1	.	-6	.	.	.
COc1ccc(N2CCN(C(=O)c3cc4c(s3)-c3ccccc3OC4)CC2)cc1	4	2	-1	12	10
COc1ccc(C2CC(c3ccccc3O)=NN2c2ccccc2)cc1 (stereo not given)	4	.	-2	6	12
C[C@H]1CN([C@@H](C)CO)C(=O)c2cc(C3=CCCCC3)cnc2O[C@H]1CN(C)C(=O)c1ccccn1	.	2	.	.	.
O=c1oc2cc(O[C@@H]3OC[C@@H](O)[C@H](O)[C@H]3O)ccc2c2ccccc12	71*	-1	-1	15	0
COc1ccccc1-c1nc(C#N)c(NCc2ccc(F)cc2)o1	113*	3	-2	14	5
Cc1cc(/C=N/NC(=O)c2ccc(O)cc2)c(C)n1CC(C)C	4	-1	-1	47*	.
C=CCN1C(=O)C(CC(=O)O)S/C1=N/N=C/c1ccc(N(CC)CC)cc1 (stereo not given)	23	1	1	35*	.
Cn1c(=O)c2cc(NC(=O)Cc3ccccc3F)ccc2n1Cc1ccc(Cl)cc1	133*	0	-4	4	.
CO[C@H]1CC[C@@H]2CCOc3ccc(C#N)cc3C(=O)N(C)C[C@@H](OC)[C@H](C)C(=O)N(C)C[C@@H]1O2	.	0	.	.	.
CCOC(=O)/C(C#N)=N/Nc1ccc(S(=O)(=O)Nc2cc(OC)nc(OC)n2)cc1	-8	0	-2	38*	.
CCn1c(=O)c2cc(C(=O)N(C)c3ccc(OC)cc3OC)sc2c2ccccc21	5	0	-21	49*	-1
SMILES	Mtb FBA inh	BioA inh	FadD28 FP inh	GDH-TPI inh	Mtb hypoxia inh
COc1cc(/C=C2\SC(=O)N(CCNC(=O)c3c(C)noc3C)C2=O)cc(OC)c1OC	1	.	-2	31*	-1
C[C@H](CO)N1C[C@H](C)[C@H](CN(C)CC2CC2)Oc2ccc(NS(=O)(=O)c3cccs3)cc2CC1=O	.	3	.	.	.
Cc1ccc(-c2nc3ccc(C(=O)O)cc3nc2-c2ccc(C)cc2)cc1	10	6	-14	21	20
Cc1ccc(S(=O)(=O)Nc2ccc3c(c2)CC(=O)N([C@@H](C)CO)C[C@H](C)[C@H](CN(C)C(=O)Nc2c(C)noc2C)O3)cc1	.	1	.	.	.
CCC(=O)N1C[C@H]2[C@@H](c3ccccc31)[C@H](CO)N2Cc1ccc(F)cc1	.	-3	.	.	.
COc1cccc(S(=O)(=O)N(C)C[C@H]2Oc3cc(C4=CCCC4)ccc3S(=O)(=O)N([C@H](C)CO)C[C@H]2C)c1	.	3	.	.	.
COc1ccc(-c2sc3cc4c(cc3c2C#CCO)OCO4)cc1	10	0	4	3	10
CNC(=O)C[C@@H]1CC[C@H]2[C@@H](COC[C@H](O)CN2C(=O)Nc2ccc(Cl)c(Cl)c2)O1	.	0	.	.	.
O=[N+]([O-])c1ccc(/C=[N+](\[O-])[C@@H]2CCCC[C@@H]2/[N+]([O-])=C/c2ccc([N+](=O)[O-])o2)o1	-1	-1	0	34*	21
Cc1cc2c(cc1S(=O)(=O)NC1CCCCC1C)OCC(=O)N2 (stereo not given)	1	0	-1	-6	7
Cc1cc(=O)[nH]c(N/N=C/C=C/c2ccccc2)n1	-2	.	0	38*	.
Cn1c(O)c(C=NC2CCCCCC2)c(=O)[nH]c1=S	-8	.	0	32*	15
Cc1ccc2cc(CN(Cc3ccco3)S(=O)(=O)c3c(C)ccc4nsnc34)c(=O)[nH]c2c1	1	-1	-3	32*	3
Cn1c(NC(=O)/C=C/c2ccco2)cc(=O)n(C)c1=O	-4	.	0	31*	3
O=C(NN=Cc1ccccn1)c1ccc(S(=O)(=O)N2CCCCCC2)cc1	.	.	.	.	-9
COc1ccc(OC)c(C=NNC(=O)c2cc3c(OC)c(OC)ccc3[nH]2)c1	.	.	.	.	3
CC(C1CC2CCC1C2)n1c(COc2ccccc2F)nnc1SCC(N)=O (stereo not given)	+	6	1	-5	.
CC(C)(C)OC(=O)NCCCCC(NC(=O)c1nc[nH]c1C(=O)NC(c1ccccc1)c1ccccc1)C(=O)OC(C)(C)C (stereo not given)	.	.	.	.	-5
O=C(OCC(=O)c1ccc(Cl)s1)c1cncc(Br)c1	0	-1	-3	8	29*
CC1CN(C(C)CO)C(=O)Cc2cc(NS(C)(=O)=O)ccc2OC1CN(C)Cc1ccc(Cl)c(Cl)c1 (stereo not given)	.	.	.	.	0
Cc1cc(=O)oc2cc(OCC(=O)NC3CCCCC3)c(Cl)cc12	10	3	-1	8	17
CCc1ccc(-c2cnc3nc[nH]c(=O)c3n2)cc1	135*	-2	-2	6	2
CCN1C(=O)/C(=C/c2ccc(N3CCCC3)cc2)NC1=S	-25	.	-3	9	2
CCc1nc(N2CCOCC2)c(C#N)c2c1COC(C)(C)C2	46*	1	3	10	5
COc1ccc(/C=C(\NC(=O)c2ccccc2)C(=O)N/N=C/c2sccc2C)cc1	2	4	-2	40*	.
SMILES	Mtb FBA inh	BioA inh	FadD28 FP inh	GDH-TPI inh	Mtb hypoxia inh
COc1ccc(NC(=O)CSc2nc(C)c3c(c2C#N)CCCC3)cc1	3	-5	1	5	-8
C/C(=N/NC(=O)c1ccccn1)c1ccc(O)cc1	0	-1	0	32*	.
COc1cc(C2NC(=O)NC(c3ccccc3)=C2C(C)=O)c(Cl)cc1OCC(=O)O (stereo not given)	-3	.	-5	7	10
O=C(CN1CCOCC1)NCC[C@@H]1CC[C@@H](NS(=O)(=O)c2ccc(Cl)cc2)[C@H](CO)O1	.	-4	.	.	.
c1ccc(-c2oc3ncnc(NCCCn4ccnc4)c3c2-c2ccccc2)cc1	51*	3	-15	6	3
CCCC(=O)Nc1cccc(-c2nc3ccccc3o2)c1	11	-2	-1	2	.
O=C(C[C@H]1CC[C@H](NC(=O)CN2CCOCC2)[C@H](CO)O1)NCCc1ccccc1	.	-4	.	.	.

Bioassay records deposited in PubChem by several laboratories.
